# From PubChem
# KinaseGlo FLuc – Kinase-Glo luciferase inhibition (counter-screen). Kinase-Glo luciferase, ATP luminescence, 8 min. Potency, µM (top dose mostly 38.3 µM), for the others: at the top dose activity change, negative = inhibition, most hits filed as inhibitors. 200,000 compounds, 0.28% hits; active = well fitted curve in the direction sought with a large enough effect; inconclusive = small, poorly fitted or top-dose-only effect, or another doubt; inactive = no such curve, though single readings can be large; an effect the other way counts as inactive or inconclusive; note: % is set by controls: 0 for no effect and ±100 for the full control effect; nearly all actives have a fitted effect of over 60% in size
#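 Recombinant Kinase-Glo luciferase, 10 uM ATP (linear range), luciferin; imidazole pH 7.2 / KCl / MgCl2 / Tween / BSA buffer; 8 min RT; luminescence.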
# Chronic BCR inh – chronic active BCR signaling inhibition | Potency, µM (top dose mostly 46.1 µM), for inactives: top-dose activity change, negative = inhibition, actives largely listed as inhibitors | AID 493014 | ABC-DLBCL IkBa-CBG/CBR reporter, luminescence ratio, 4 h | 340,000 compounds, 0.05% hits; active = well fitted inhibition curve with a large enough effect in the signal ratio, with a control signal flat, not every such curve was filed as active; inconclusive = small, poorly fitted or top-dose-only effect, or effect the other way, or a change in a side signal; the % refers to the signal ratio;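 note: plate controls were basal doxycycline-induced cells for no effect and cells given 10 µM MG132 for full effect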
#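 TMD8 human ABC-DLBCL cells with doxycycline-inducible IκBα–green luciferase fusion and unfused red luciferase, in 0.5% FBS medium; compounds up to 46 uM, 4 h at 37C. Green/red luminescence ratio, filter-overlap corrected, fitted to concentration-response curves.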
# Lamin A splicing – modulators of lamin A splicing; HeLa LMNA splicing GFP/RFP minigene ratio, 48 h; Potency, µM (titrated, usually from 46.1 µM), inactives show top-dose ratio change, negative = inhibition, usual class: inhibitors; 200,000 compounds, 0.01% hits; AID 1487; active = well fitted inhibition curve with a large enough effect in the signal ratio, with a control signal flat, not every such curve was filed as active; inconclusive = small, poorly fitted or top-dose-only effect, or effect the other way, or a change in a side signal; the % refers to the signal ratio; note: % is set by controls: 0 for no effect and ±100 for the full control effect
#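 S3 HeLa stable clones carrying a lamin A-EGFP splicing minigene plus DsRed2 were seeded at 600 cells/well in Opti-MEM with 2% FBS, pin-dosed and incubated 48 h at 37°C. Acumen cytometry (488 nm) gave the GFP/RFP total-intensity ratio.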
# Tb PFK inh-1 – T. brucei PFK enzyme inhibition | O15648 | T. brucei PFK, ADP-Glo luminescence | Potency, µM (highest dose often 57.5 µM), without a hit: top-dose activity, negative = inhibition, hits mostly inhibitors | 330,000 compounds, 0.17% hits | AID 485367; active = well fitted curve in the direction sought with a large enough effect; inconclusive = small, poorly fitted or top-dose-only effect, or another doubt; inactive = no such curve, though single readings can be large; an effect the other way counts as inactive or inconclusive;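 note: 0% = uninhibited 1x PFK enzyme wells and -100% = no-enzyme wells; nearly all actives have a fitted effect of over 60% in size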
#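 In TEA buffer at pH 8.0 with 5 mM MgCl2, enzyme (1.25 nM) converted F6P (0.5 mM) and ATP (0.1 mM) for 45 min at room temperature. ADP product was read by luciferase luminescence.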
# Rango-impB inh – prevents formation of the Rango-importin beta complex; Potency, µM (series often up to 92.2 µM), for the others: at the highest dose inhibition of complex formation; Rango CFP/YFP FRET sensor + importin beta, 45 min; AID 540263; 340,000 compounds, 0.031% hits; Q14974;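 note: 0% = DMSO wells and 100% = buffer wells lacking importin beta; nearly all actives have a fitted effect of over 15% in size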
# Target sequence (Q14974 whole entry, looked up): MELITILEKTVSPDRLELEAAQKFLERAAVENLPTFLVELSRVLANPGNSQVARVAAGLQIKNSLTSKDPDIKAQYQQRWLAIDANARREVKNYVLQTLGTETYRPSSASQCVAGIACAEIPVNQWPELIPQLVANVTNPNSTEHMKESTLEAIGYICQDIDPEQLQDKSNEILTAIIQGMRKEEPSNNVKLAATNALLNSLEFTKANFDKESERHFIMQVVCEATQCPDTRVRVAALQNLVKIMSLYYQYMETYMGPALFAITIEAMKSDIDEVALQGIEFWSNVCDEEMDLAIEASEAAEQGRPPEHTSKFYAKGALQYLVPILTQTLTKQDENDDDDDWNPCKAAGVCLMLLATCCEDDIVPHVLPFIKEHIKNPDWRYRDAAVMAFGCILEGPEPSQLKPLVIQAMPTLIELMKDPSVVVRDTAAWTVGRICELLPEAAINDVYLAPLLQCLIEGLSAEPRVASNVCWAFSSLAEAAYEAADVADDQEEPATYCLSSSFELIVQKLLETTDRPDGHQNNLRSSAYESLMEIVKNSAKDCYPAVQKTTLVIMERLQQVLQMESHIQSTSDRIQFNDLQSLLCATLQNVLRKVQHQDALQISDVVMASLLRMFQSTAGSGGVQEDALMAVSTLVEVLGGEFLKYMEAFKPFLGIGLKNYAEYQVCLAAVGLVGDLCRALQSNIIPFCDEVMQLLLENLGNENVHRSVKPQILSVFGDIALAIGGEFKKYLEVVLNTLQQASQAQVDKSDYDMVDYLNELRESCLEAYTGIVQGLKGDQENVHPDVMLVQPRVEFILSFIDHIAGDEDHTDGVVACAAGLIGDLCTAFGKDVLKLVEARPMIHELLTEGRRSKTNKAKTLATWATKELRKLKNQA
#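 FRET biosensor (snurportin 1 IBB flanked by EYFP and cerulean), 50 nM, with compound 5 min, then 0.125 microM importin beta in PBS, 1 mM DTT, 0.02% Tween-20, 0.1% BSA. CFP/YFP ratio read after 45 min at room temperature; pre-read flags interference.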
# Rango release inh – inhibition of RanGTP-driven Rango-importin beta dissociation; Biochemical FRET Rango-importin beta, RanGTP-induced dissociation; 340,000 compounds, 0.071% hits; O95149+P62826; AID 540253; Potency, µM (series often up to 46.1 µM), without a hit: top-dose activity change, negative = inhibition; note: % of control where 0% means no effect; nearly all actives have a fitted effect of over 45% in size
#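 Compounds preincubate 5 min with complex of recombinant Rango and importin beta in PBS with 1 mM DTT. Ran (0.6 uM) loaded with 2 mM GTP plus 0.2 uM RCC1 starts dissociation; FRET is recorded 45 min later.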
# TbPFK ATP – Tb phosphofructokinase inhibition, orthogonal luminescence; shares compounds with Tb PFK inh-1; Tb PFK enzyme, ATP depletion, Kinase-Glo Plus luminescence; Potency, µM (titrated, usually from 57.5 µM), inactives show at the top dose inhibition; 1,100 compounds, 47% hits; note: nearly all actives have a fitted effect of over 60% in size
# Tb PFK inh-2 – validation of T. brucei phosphofructokinase inhibitors | shares compounds with Tb PFK inh-1 | purified T. brucei PFK, ADP-Glo luminescence, 45 min | Potency, µM (highest dose often 57.5 µM), for the others: at the highest dose activity change, negative = inhibition, usual class: inhibitors | 1,100 compounds, 41% hits | AID 504637; active = well fitted curve in the direction sought with a large enough effect; inconclusive = small, poorly fitted or top-dose-only effect, or another doubt; inactive = no such curve, though single readings can be large; an effect the other way counts as inactive or inconclusive;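 note: plate controls were full PFK enzyme control for no effect and no enzyme control for full effect; nearly all actives have a fitted effect of over 60% in size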
# * marks the source's active call; other numbers are inactive results; ? = inconclusive; . = not tested or not shown; [ ] = another dose, or the depositor's remark. In the library only some 0.44% were active in any assay of this set; here they are far more common. Unless noted, calls come from the whole dose curve. Potency is the fitted concentration of half-maximal effect.
SMILES,KinaseGlo FLuc,Chronic BCR inh,Lamin A splicing,Tb PFK inh-1,Rango-impB inh,Rango release inh,TbPFK ATP,Tb PFK inh-2
Cc1cccc(C)c1NC(=S)Nc1ccc(Cl)c(Cl)c1,1%,4%,19%[46 µM],21µM*,-3%,-11%,?,-14%
Cc1cc(NS(=O)(=O)c2ccc(NC(=O)Cc3ccc(Cl)c(Cl)c3)cc2)no1,.,-3%,.,1.2µM*,2%,5%,0.43µM*,0.76µM*
Cc1cccc(C)c1NCc1n[nH]c(=S)n1-c1ccccc1,6%,?,.,?,0%,2%,3µM*,7.6µM*
O=C(Nc1ccc(Cl)c(Cl)c1)c1ccco1,.,?,.,-4%,0%,2%,.,.
O=C(Nc1cnn(Cc2ccc(Cl)c(Cl)c2)c1)c1nc2ncccn2n1,-1%,?,?,5.4µM*,1%,5%,2.7µM*,5.4µM*
CCOC(=O)c1[nH]c(C)c(/C(O)=C2\C(=O)C(=O)N(CCCn3ccnc3)C2c2ccncc2)c1C (centres undefined),.,2%,-5%,24µM*,6%,1%,12µM*,27µM*
O=c1cc(-c2ccc(O)c(O)c2)oc2c(C3O[C@H](CO)[C@@H](O)[C@H](O)[C@H]3O)c(O)cc(O)c12 (some centres undefined),1%,0%,0%,-3%,?,-5%,.,.
CCCCCCn1c(=O)c(C(=O)Nc2nnc(C)s2)c(O)c2ccccc21,-1%,7%,23%[46 µM],0%,.,.,.,.
O=C(NC12CC3CC(CC(C3)C1)C2)OC1CN2CCC1CC2 (centres undefined),.,?,.,-1%,0%,5%,.,.
Cc1ccc(NC(=O)c2snnc2C)cc1Cl,0%,?,.,-5%,0%,-14%,.,.
CCc1cccc(NC(=O)Cn2c(=O)oc3cc(S(=O)(=O)N4CCOCC4)ccc32)c1,4%,1%,?,-3%,0%,17%,.,.
CC(C)CC(NC(=O)C1CCCCC1)C(=O)N1CCC2(CC1)OCCO2 (centres undefined),0%,5%,5%,-3%,-1%,9%,.,.
COc1ccc(-n2c(=O)[nH]c3ccccc3c2=O)cc1,-1%,-6%,-6%,-1%,0%,-2%,.,.
C/C=C1/CN2CC[C@]34C(=C(C=O)[C@H]1C[C@@H]23)Nc1ccccc14,0%,.,.,.,.,.,.,.
Cc1cccc(NC(=S)N2CC3CC(C2)c2cccc(=O)n2C3)c1C (centres undefined),-1%,-28%,-5%,0%,-1%,6%,.,.
CC1=C(C(=O)Nc2ccccc2C(F)(F)F)C(c2ccc(C)s2)NC(=S)N1 (centres undefined),-1%,-14%,-15%[46 µM],?,-2%,4%,5%,4%
C=CCn1c(O)c(C(CC)=NCC2CCCO2)c(=O)[nH]c1=O (centres undefined),.,?,.,0%,0%,2%,.,.
O=C(O)c1ccccc1C(=O)Nc1ccc(Br)c(C(F)(F)F)c1,.,-16%,.,?,0%,1%,2%,0%
O=C(O)c1ccccc1C(=O)O,.,-6%,.,-7%,?,-34%,.,.
O=C(Nc1cc(S(=O)(=O)N2CCOCC2)ccc1N1CCCC1)c1ccc(Cl)cc1,.,0%,.,?,?,-23%,24µM*,?
NC(=O)c1cn(C2CCCCC2)c2ccccc2c1=O,.,-2%,.,0%,-3%,-1%,.,.
C[C@@H]1O[C@H](O[C@@H]2C=C3CC[C@H]4[C@@H](CC[C@]5(C)[C@@H](c6ccc(=O)oc6)CC[C@]45O)[C@@]3(C)CC2)[C@@H](O)[C@H](O)[C@@H]1O,3%[17.1 µM],.,?,.,.,.,.,.
Cc1noc(NS(=O)(=O)c2ccc(NC(=O)c3cnc4scc(C)n4c3=O)cc2)c1C,-4%,9%,-7%,?,3%,17%,-28%,?
O=[As](O)(O)c1ccc(NCc2ccccc2)cc1,-1%[7.66 µM],.,.,.,.,.,.,.
Oc1cc2c(cc1C(c1ccc(Cl)c(Cl)c1)N1CCCC1)OCO2 (centres undefined),2%,3%,.,21µM*,0%,1%,?,?
SMILES,KinaseGlo FLuc,Chronic BCR inh,Lamin A splicing,Tb PFK inh-1,Rango-impB inh,Rango release inh,TbPFK ATP,Tb PFK inh-2
Cc1nnc(NC(=O)c2cc(-c3ccco3)nc3ccccc23)s1,.,?,.,?,.,.,9.5µM*,?
COC(=O)Oc1nsnc1N1CCOCC1,1%,-1%,-3%,27µM*,2%,-4%,?,?
O=C(COc1ccc(Cl)cc1)Nc1cccc(S(=O)(=O)NC2=NCCCCC2)c1,.,-23%,.,3µM*,2%,19%,2.7µM*,6µM*
C=CCCC1(C2=CCCCC2)C(=O)NC(=O)NC1=O,.,.,.,.,-2%,-9%,.,.
CCOC(=O)c1c(/N=C/c2c(O)n(-c3ccccc3F)c(=S)[nH]c2=O)sc2c1CCCC2,-4%,1%,7%,1%,?,?,.,.
O=C(C1CCN(S(=O)(=O)c2ccccc2)CC1)N1CCC2(CC1)OCCO2,18%,6%,-10%,-1%,8%,0%,.,.
O=C(Cc1ccc(Br)cc1)Nc1cccc(S(=O)(=O)N2CCOCC2)c1,.,?,.,?,0%,-13%,?,?
NS(=O)(=O)c1cccc(NC(=O)Cc2ccc(Cl)c(Cl)c2)c1,-1%,-25%,.,6µM*,-5%,-3%,3µM*,11µM*
Cc1ccc(CN2CCCN(Cc3ccc(Cl)cc3)S2(=O)=O)cc1,.,1%,.,2%,1%,4%,.,.
Cc1cccc(C)c1OCc1n[nH]c(=S)n1N,1%,0%,?,-8%,-1%,-3%,.,.
C[C@]12CC[C@@H]3c4cc(O)c(O)cc4CC[C@H]3[C@@H]1CC[C@@H]2O,.,?,?,?,-5%,-16%,3.4µM*,4.8µM*
COc1ccc(C=O)cc1O,0%,4%,-4%,-9%,?,5%,.,.
COc1cccc(NC(=O)c2cc(-c3ccc(C)o3)nc3ccccc23)c1,.,0%,.,?,?,?,?,?
CCCCCCCC(=O)NC(Oc1ccccc1[N+](=O)[O-])C(Cl)(Cl)Cl (centres undefined),-6%,14%,1%,-13%,-1%,-8%,.,.
CN1C(=S)SC(N(O)C(=O)Nc2ccc(Cl)c(Cl)c2)C1(C)C (centres undefined),7%,0%,?,?,0%,-19%,?,?
COc1ccc(C(CC(=O)N2CCC3(CC2)OCCO3)NS(=O)(=O)c2ccc(C)cc2)cc1 (centres undefined),4%,2%,-1%,-8%,-2%,-10%,.,.
